MARV entry inh = inhibitors of Marburg virus binding or cell entry; AID 540276; Potency, µM (titrated, usually from 37.8 µM), actives largely listed as inhibitors; Marburg virus pseudotyped entry inhibition, cell reporter; actives 1.8% (n = 300,000); calls by dose curve; tested in HEK293 cells
Shiga inhibitor = Shiga toxin inhibition | Vero cells, Shiga toxin protein synthesis inhibition reporter | inhibition, % at 38.7 µM | actives 9.2% (n = 290,000) | AID 2315; in the data active = inhibition mostly above about 28%, no sharp cut-off; inactive = mostly below about 43%
CHX counter = affects cycloheximide protein synthesis inhibition readout, counter-screen | cell reporter, cycloheximide protein synthesis inhibition counterscreen | max response, % | actives 12% (n = 300,000) | AID 2314; in the data active = max response mostly above about 13%, no sharp cut-off; inactive = mostly below about 14%; also: read at 38.3 µM for the half of the compounds with a filed dose
Lassa entry inh = inhibitors of Lassa virus binding or cell entry. actives 1.2% (n = 300,000). Lassa virus pseudotype entry inhibition, cell reporter. Potency, µM (highest dose often 37.9 µM), usual class: inhibitors; calls by dose curve; tested in HEK293 cells; also: nearly all actives have a fitted effect of over 50% in size
AMA1 RON2 block = inhibitors of Plasmodium falciparum AMA1-RON2 interaction. Potency, µM (top dose mostly 58.2 µM), most hits filed as inhibitors. actives 0.2% (n = 360,000). AlphaScreen AMA1-biotinylated RON2 peptide binding; active = well fitted inhibition curve with a large enough effect; inconclusive = small, poorly fitted or top-dose-only effect; inactive = no such curve, though single readings can be large or run the other way; also: nearly all actives have a fitted effect of over 45% in size
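AMA1 (3D7) with his tag at 25 nM final met compounds first, then biotinylated RON2 peptide at 25 nM; detection used donor plus acceptor beads, 10 µg/mL apiece, read by AlphaScreen after 30 min at room temperature.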
Numbers stand for hits; . = inactive; ? = inconclusive; / = not tested or not shown; + = active, no number; [ ] = dose if it differs, or a comment. This excerpt belongs to a sample that is enriched for hits.

SMILES	MARV entry inh	Shiga inhibitor	CHX counter	Lassa entry inh	AMA1 RON2 block
c1ccc(-n2ncc3c(NCc4ccc5c(c4)OCO5)ncnc32)cc1	?	42	20	.	.
Cc1noc(C)c1S(=O)(=O)N(CC(=O)Nc1ccc2c(c1)OCO2)c1ccc(C(C)C)cc1	/	.	.	/	.
CCOc1ccc(C(C(=O)NC2CCCC2)N(CCCO)C(=O)c2ccc(-c3ccccc3)[nH]2)cc1 (stereo not drawn)	/	60	.	/	.
CCOC(=O)c1cnc2ccc(OCC)cc2c1NCc1cccnc1	?	42	27	.	.
Cc1cccc(NC(=O)CN(C)S(=O)(=O)c2ccc(Cl)cc2)n1	.	.	.	.	.
COc1ccc(/C(N)=N/OC(=O)c2cccc([N+](=O)[O-])c2C)cc1	.	.	.	.	.
CC(=O)N(C)c1ccc(N=Nc2ccc3ncccc3c2)cc1	?	/	/	10µM	.
CN(C)c1ccc(N=Nc2ccccc2C(=O)OCC(=O)Nc2ccccc2C(F)(F)F)cc1	.	55.8	37.4	.	14.1µM
CC(=O)Cn1ncc(Br)c(Br)c1=O	?	.	.	?	.
Oc1ccc(C=NNC(=S)Nc2ccc(F)cc2)c(O)c1	?	/	/	.	.
CC(=O)Oc1ccccc1/C=C/c1nc2ccccc2c(=O)o1	?	.	.	2µM	.
Cc1ccc(CNc2ncnc3ccc(-c4c(C)noc4C)cc23)cc1	/	.	.	/	/
CCC(=O)Nc1ccc2nc(SCC(=O)N3CCOCC3)sc2c1	.	.	.	.	.
COc1ccc(S(=O)(=O)Nc2cccc3ccccc23)cc1	/	.	.	/	/
Cc1cc(OCC(O)CN2CCc3ccccc3C2)ccc1Cl (stereo not drawn)	?	.	.	.	.
O=C(Nc1cccc(Cl)c1Cl)c1ccc2c(c1)N(Cc1cccc(Cl)c1)C(=O)c1ccccc1S2(=O)=O	?	/	/	.	/
COc1cc(-c2nnn(CC#N)n2)ccc1OCc1ccccc1	?	64	30	.	.
Cc1ccc(C)c(NC(=O)C(Cc2ccccc2)N2Cc3ccccc3C2=O)c1 (stereo not drawn)	/	/	/	.	/
COC(=O)c1ccc(NC(=O)Nc2ccc3c(c2)nc(C)n3C)cc1	?	68	15	.	.
COc1ccccc1NC(=O)CN1CCN(CC(=O)Nc2ccc(F)cc2)CC1	.	.	.	.	.
O=c1oc2ccccc2c2oc3cc(O)c(O)cc3c12	.	26.1	24.5	?	.
O=C(Nc1ccccc1C(=O)N/N=C/c1ccccc1)c1ccco1	?	86.5	27.3	.	.
Cc1ccc(NC(=O)c2ccc(NC(=O)C3CCCCC3C(=O)O)cc2)cc1 (stereo not drawn)	/	75	30	/	.
Cc1cnc(C(=O)N2CCc3c([nH]c4ccccc34)C2c2ccc(F)cc2)cn1 (stereo not drawn)	/	.	.	/	.
Nc1c2c(nc3ccc(Br)cc13)N(C1CCCCC1)CC2	/	.	.	/	/
SMILES	MARV entry inh	Shiga inhibitor	CHX counter	Lassa entry inh	AMA1 RON2 block
CC1(C(=O)NCc2cccc3ccccc23)CCN1C(=O)Cc1ccc(-c2ccccc2)cc1 (stereo not drawn)	/	/	/	/	.
O=C1NCCCC1C(=O)N/N=C/c1cccc([N+](=O)[O-])c1 (stereo not drawn)	.	.	.	.	.
Cn1c2ccccc2c2cc(/C=N/NC(=O)c3ccc(N)cc3)ccc21	?	.	.	?	.
Cc1ccc(NCC(=O)N=Nc2c(O)n(C)c3ccccc23)cc1	?	56.1	15.0	?	.
CC(C)Oc1ccc(C(=O)/C(=C\c2cccs2)c2nc3ccccc3o2)cc1	?	+	37.7	?	?
Cc1ccc(C(=O)Nc2ccc(N3CCN(C)CC3)nc2)cc1	.	.	32	.	.
Cc1cccc(C2=Nc3ccccc3N=C(c3cc(Cl)ccc3O)C2)c1	/	/	/	.	/
Cc1cc(C)c(C(=O)COC(=O)Cn2c(C)csc2=O)cc1C	.	44	24	.	.
O=[N+]([O-])c1ccc(C2CN=C(Nc3ccccc3)S2)cc1 (stereo not drawn)	.	77	57	.	.
COC(=O)c1ccc(Oc2c(Cl)cccc2[N+](=O)[O-])cc1	.	.	.	.	.
CCc1ccc(NC2=NCC(c3ccccc3)S2)cc1 (stereo not drawn)	.	82	58	.	.
CC1(C)CC(=O)c2c(oc3c(Cl)cc(NS(=O)(=O)c4ccc(Br)cc4)cc23)C1	.	/	/	.	/
COC(=O)c1ccccc1C(=O)N(c1ccccc1)c1ccccc1	.	/	/	.	.
Cc1ccc(C)c(-c2csc(Nc3ncccn3)n2)c1	/	.	.	/	.
Cc1cccc(N2CN=C3SCC(=O)N3C2)c1	/	.	.	/	.
COc1ccc(OC)c(NC(=O)c2oc3ccccc3c2NC(=O)C2CC2)c1	/	.	.	/	.
O=C(N/N=C/c1ccc[nH]1)c1ccc(COc2cccc3cccnc23)cc1	?	.	34.5	?	.
COc1ccc(-c2cc(OC(=O)c3ccccc3Cl)c3c(C)oc(C)c3c(=O)c2)cc1OC	?	/	/	.	/
CCCc1nc([N+](=O)[O-])c(S(=O)(=O)c2ccccc2)n1CC(C)C	12µM	.	.	?	.
c1ccc(CSc2ccc(-c3ccc4c(c3)OCO4)nn2)cc1	?	.	27.4	?	?
O=C(Nc1ccncc1)C1CC(=O)N(Cc2ccccc2)C1 (stereo not drawn)	.	/	/	.	.
O=C1OCc2cc(-n3cccc3)ccc21	?	.	17.4	.	.
COc1ccc(NC(=O)/C(C#N)=C\c2ccc(N3CCOCC3)o2)cc1	?	.	24	?	.
Cc1ccc(C=C2C(=O)c3ccccc3C2=O)s1	.	45	56	.	?
C#CCN1C(=O)CC[C@@]23C1=NC(C(=O)OC)=C(C(=O)OC)[C@@H]2N(CC=C(C)C)c1ccccc13	.	/	/	?	/
SMILES	MARV entry inh	Shiga inhibitor	CHX counter	Lassa entry inh	AMA1 RON2 block
CC(NC(=O)COc1ccc(/C=N/NC(=O)CO)cc1)c1ccccc1 (stereo not drawn)	/	.	.	/	.
CC(C)c1ccc(NCCC(=O)c2ccc(Br)cc2)cc1	?	.	.	.	.
COP(=O)(OC)C(Nc1ccc(C)cc1)c1ccc([N+](=O)[O-])cc1 (stereo not drawn)	.	25	44	?	.
COC(=O)CSc1nc(N)c(C#N)c(-c2ccco2)c1C#N	.	.	.	.	.
c1ccc2c(c1)NCCS2	?	80	47	.	.
O=C(c1ccc2c(c1)N(Cc1c(F)cccc1Cl)C(=O)c1ccccc1S2)N1CCC2(CC1)OCCO2	.	/	/	.	/
Cc1nn(-c2cccc(Cl)c2)c2nc(C(F)(F)F)[nH]c(=O)c12	10µM	.	.	.	.[11.6 µM]
c1ccc2c(-c3nc(-c4ccncc4)no3)cccc2c1	.	63.3	21.3	.	.
COC(=O)N/N=C/c1c[nH]c2ccccc12	.	.	.	.	.
Cc1ccc(NC(=O)Cn2cccc2)cc1C	.	.	15	.	.
CC1(C)CC(=O)C2=C(C1)c1c(ccc3ccccc13)NC2c1ccc(C(=O)O)cc1 (stereo not drawn)	.	.	.	.	.
Cc1ccc(NC(=S)N2CCCC2)cc1C	?	.	25	.	.
Cc1cc(C)n2nc(C(=O)NNC(=O)c3ccc(Cl)cc3)nc2n1	/	34	31	/	.
CC(C)COc1nc2ccccc2nc1[C@H](C#N)C(=O)NC1CCCCC1	.	/	/	/	/
COc1ccc(C(=O)N2CCCC(c3cc(C(=O)Nc4ccccc4)no3)C2)cc1 (stereo not drawn)	/	/	/	/	.
COC(=O)c1ccc(COC(=O)c2ccccc2OC)cc1	/	97.4	67.3	/	.
O=C(Nc1ccc(Cc2ccncc2)cc1)c1ccc(Br)o1	.	.	15	.	.
Cc1noc2nc(C(=O)O)nc(N3CCCCC3)c12	.	/	/	.	/
Cn1cccc1/C=C1\CC(C(C)(C)C)C/C(=C\c2cccn2C)C1=O (stereo not drawn)	?	.	.	.	.
